Experimental data: PubChem BioAssay AID2289 (National Center for Advancing Translational Sciences (NCATS), 2010)
Out of some 340,000 compounds screened, about 3,300 (0.97%) were called active. Roughly 9% stayed inconclusive and do not appear here. Calls follow the shape of the dose curve; as a rule, active = well fitted inhibition curve with a large enough effect; inconclusive = small, poorly fitted or top-dose-only effect, or effect the other way; inactive = flat fitted curve, though single readings scatter. Some of the results follow.

Assay: qHTS Assay for Modulators of miRNAs and/or Inhibitors of miR-21; also: nearly all actives have a fitted effect of over 55% in size
Settings: HeLa miR-21-FLuc reporter, luciferase luminescence, 48 h; actives lower the signal
Procedure, shortened: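 Compounds were titrated across several concentrations (up to approximately 40 uM) and incubated 48 hours with HeLa miR-21-FLuc reporter cells (miR-21 target sequence downstream of FLuc, endogenous miR-21). Readout was firefly luciferase luminescence after lytic detection reagent.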
Potency is read from the fitted curve at half-maximal effect.

Potency, active:
Cc1ccc2nc(N3C(=O)C(O)=C(C(=O)c4ccco4)C3c3cccs3)sc2c1 (configuration not stated) 5.21 µM
COc1cccc(COc2ccc3ccc(=O)oc3c2)c1 7.36 µM
O=C(Nc1ccccc1F)c1cc2nc(C(F)F)cc(C(F)F)n2n1 18.5 µM
CC1=NN(C(N)=S)C(=O)C1N=Nc1cccc(Cl)c1 (configuration not stated) 7.36 µM
COc1cc(C2Nc3ccccc3C(=O)N2c2ccc(Cl)cc2)c(Cl)cc1OCC(=O)O (configuration not stated) 2.33 µM
Cc1cc(C)n2nc(SCCOc3ccccc3)nc2n1 7.36 µM
CN1CCN(c2nc(-c3cc4ccccc4o3)cs2)CC1 5.21 µM
COc1ccc(/C(N)=N/OC(=O)C2CCCCC2)cc1OC 2.93 µM
NC(=O)c1ccsc1NC(=O)c1coc2ccccc2c1=O 1.17 µM
Cn1c(CCCOc2ccc(Cl)cc2Cl)n[nH]c1=S 13.1 µM
Cc1ccc(NC(=O)NC(=O)N(C2CCCCC2)S(=O)(=O)c2ccccc2)cc1 16.5 µM
CCOC(=O)c1cnc(SCc2ccc(C)cc2)nc1N 7.94 µM
CN(C)c1ccc(-c2nnc(-c3cccnc3)o2)cc1 1.31 µM
c1ccc(-c2onc3cc4c(cc23)OCCO4)cc1 2.07 µM
O=C(Nc1ccccc1Br)c1cc(=O)c2ccccc2o1 2.07 µM
COc1ccc(OCc2cc(C(=O)N3CCOCC3)no2)c(Cl)c1 2.07 µM
Cc1nn(-c2ccc(Br)cc2)c(=O)c2ccccc12 2.93 µM
CCOC(=O)c1cnc2c(-c3ccccc3)cnn2c1C 0.927 µM
Cc1cc(N)n2ncc(-c3ccc(F)cc3)c2n1 4.65 µM
Nc1nc2c(-c3ccc(Br)cc3)nnn2c2ccccc12 0.261 µM
Cc1c(C(=O)NNC(=S)Nc2cccc(Cl)c2)nnn1-c1ccccc1 16.5 µM
O=c1cc(-c2ccc3c(c2)OCCO3)oc2ccc(Cl)cc12 0.185 µM
Cn1nnc2cc(C(=O)Nc3ccc4ccccc4c3)ccc21 0.585 µM
CCOC(=O)CSc1nc2cc3c(cc2cc1C#N)OCO3 1.04 µM
Cc1cccc(Nc2nc(-c3ccc(O)c(O)c3)cs2)n1 8.26 µM
COc1ccc(N/C=C/C(=O)c2ccc3c(c2)OCO3)cc1OC 13.1 µM
COc1ccc(C2=NN(C(=O)CN3CCOCC3)C(c3nc4ccccc4[nH]3)C2)cc1 (configuration not stated) 10.4 µM
Cc1ccc(OCC(=O)Nc2ccc(F)cc2)c([N+](=O)[O-])n1 7.36 µM
c1ccc(Nc2nc(-c3cccs3)cs2)nc1 0.293 µM
O=C(NNC(=S)Nc1ccccc1Cl)c1ccccc1Br 0.927 µM
CCc1cc(C(=O)NNC(=S)Nc2cccc(C)c2)cs1 4.14 µM
CCOc1ccc2c(c1)C(c1ccc(C)cc1)=NNC(c1ccc(C)cc1)=N2 8.26 µM
COc1cc(N/N=C/c2ccc(N(C)C)cc2)ncn1 0.208 µM
COc1ccc(COc2ccc3ccc(=O)oc3c2)cc1 2.93 µM
Cc1ccccc1Nc1nnc(SCC(=O)NC(=O)Nc2ccc3c(c2)OCCO3)s1 10.4 µM
CC(=O)COc1ccc2c(c1C)O/C(=C\c1ccco1)C2=O 3.69 µM
Fc1ccc(/C=N/Nc2ccccn2)cc1 8.26 µM
CC1=C(C)CC(C(=O)NCC(=O)c2ccccc2)C(C(=O)O)C1 (configuration not stated) 4.14 µM
Cc1ccc2nc(/C=C/c3cccc(F)c3)ccc2c1 0.521 µM
COc1ccc(NC(=O)c2cc3ccccc3o/c2=N\NS(=O)(=O)c2ccc(C)cc2)cc1 3.29 µM
CCOC(=O)CSc1nc2cc3c(cc2cc1C#N)OCCO3 0.147 µM
CC1=NN(C(N)=S)C(=O)C1N=Nc1ccc(C)cc1C (configuration not stated) 3.69 µM
O/N=C/c1ccc(OCc2ccccc2F)c(Cl)c1 0.464 µM
Cc1cc(C)n2nc(SCCOc3ccccc3F)nc2n1 11.7 µM
CCCCCNc1nc(-c2ccccc2)cs1 1.65 µM
Cc1cccc(NC(=S)NNC(=O)c2csc(C)c2)c1 2.93 µM
c1ccc(-c2csc(Nc3ncccn3)n2)cc1 0.208 µM
Cc1ccnc(Nc2nc(-c3ccc(O)c(O)c3)cs2)c1 4.65 µM
Nc1ccccc1C(=O)NNC1=C(C(=O)C(F)(F)F)CCC1 5.21 µM
CCCc1cc(C(=O)NNC(=S)Nc2cccc(C)c2)cs1 3.69 µM
CC(C)(C)c1ccc(SCCc2ccccn2)cc1 6.56 µM
O=C(CSc1ccc(-c2ccccc2)nn1)c1cccs1 7.36 µM
CCOc1ccc2nc(SCC(=O)N(C)C)[nH]c2c1 7.36 µM
CC(=O)c1ccc(OCc2cc(C(=O)N3CCOCC3)no2)cc1 18.5 µM
Cc1ccc2nc(-c3ccc(NC(=O)C(C)N4C(=O)c5ccccc5C4=O)cc3)sc2c1 (configuration not stated) 1.17 µM
COc1ccc(N=Nc2cc(C)ccc2O)cc1 0.521 µM
O=C(NCCc1c[nH]c2ccccc12)c1ccc(F)cc1F 9.27 µM
CCCC(=O)Nc1ccc2c(c1)Cc1ccccc1-2 1.85 µM
CCNc1nc(N)nc(Oc2ccc(C(=O)OC)cc2)n1 8.26 µM
CCC(C)c1ccc(OCc2ccc(C(=O)OC)o2)cc1 (configuration not stated) 4.65 µM
O=C1NCC2=C1C(c1ccccc1)Nc1ccccc1N2 (configuration not stated) 14.7 µM
CC(=O)Oc1ccc(-c2csc(Nc3cccc(C)n3)n2)cc1 1.47 µM
CCCCC#Cc1ccc2c(c1)COc1c3ccccc3nn1-2 2.07 µM
O=C(Nc1ccc2ncccc2c1)c1ccccc1Br 1.65 µM
COC(=O)C1C(=O)c2c([nH]c(C(=O)OC3CCCC3)c2C)CC1C (configuration not stated) 1.47 µM
CSc1ccccc1OCc1cc(C(=O)NCc2cccc(C)n2)no1 7.36 µM
Cc1ccc(N/C=C/C(=O)c2ccccc2)cc1Br 0.369 µM
COc1cc2c(cc1NC(=O)Cc1ccc(C)cc1)oc1ccccc12 9.27 µM
CCN1CCN(c2ccc(NC(=O)c3ccco3)cc2Cl)CC1 8.26 µM
COc1ccc(-c2nc(C#N)c(NCc3ccco3)o2)cc1 9.27 µM
O=c1oc2cc(O)ccc2cc1-c1ccccc1 13.1 µM
CC(CC(=O)c1cccs1)CC(=O)c1cccs1 11.7 µM
COc1cc(OC)c2c(=O)cc(-c3ccccc3)oc2c1 6.56 µM
Cc1cc(C(=O)N/N=C/c2c(C)nn(-c3ccccc3)c2C)n[nH]1 14.7 µM
CN(C)S(=O)(=O)c1cccc(NC(=O)COC(=O)c2cc3ccccc3oc2=O)c1 6.56 µM
C/C(=N\Nc1ccc(Cl)c(C(=O)O)c1)c1cccc([N+](=O)[O-])c1 13.1 µM
CCC(=O)N1CCc2nc(-c3ccccc3)sc2C1 14.7 µM
CC1=NN(C(=O)c2ccoc2C)C(O)(C(F)(F)F)C1 (configuration not stated) 10.4 µM
COc1ccc2ccccc2c1/C=N/Nc1cccc(C(=O)O)c1 6.56 µM
c1csc(-c2nn3c(C4COc5ccccc5O4)nnc3s2)c1 (configuration not stated) 16.5 µM
CN1CCN(/N=C/c2ccc(Br)cc2)CC1 14.7 µM
COc1ccc(-c2c(C)nn(-c3ccccc3)c2N)cc1 5.21 µM
CC(=O)C(C)Oc1ccc2c3c(c(=O)oc2c1)CCCCC3 (configuration not stated) 2.93 µM
Cc1ccccc1-c1nc2cc(NC(=O)C3CC3)ccc2o1 0.414 µM
Cc1nn(C(=O)c2cccs2)c(N)c1-c1ccccc1 5.21 µM
O=C(Nc1ccccc1F)C(=O)Nc1cccc2ccccc12 3.29 µM
COc1ccc(C(=O)/C=C/Nc2cc(C)on2)cc1 2.93 µM
CC1CCCN(c2ccc(C(=O)NCc3cccs3)cn2)C1 (configuration not stated) 6.56 µM
Cc1cccc(OCC(=O)O/N=C(\N)c2ccccn2)c1C 6.56 µM
c1ccc(CSCc2nc3ccccc3[nH]2)cc1 7.36 µM
COc1ccccc1-c1ccc(NC2CCCCC2)nn1 7.36 µM
Cc1ccccc1OCc1nc2ccccc2n1C 1.04 µM
O=C(/C=C/c1ccc(-c2cccc([N+](=O)[O-])c2)o1)N1CCOCC1 7.36 µM
Cc1ccccc1-c1nnc(SCc2ccccc2)o1 5.21 µM
Cc1ccc(C(=O)O/N=C(\N)c2cccnc2)cc1[N+](=O)[O-] 7.36 µM
Cc1ccc(-c2nnc(/C=C/c3ccccc3)o2)cc1 0.329 µM
CCCCCCOC(=O)c1ccc(OC(=O)c2cccnc2)cc1 6.56 µM
COc1ccc(NC(=O)CSc2ccccc2)c([N+](=O)[O-])c1 7.36 µM
Cc1cc(NC(=O)CSc2nc3c(cc2C#N)CCCC3)no1 1.47 µM
C=CCOc1ccc2c(OC)c3ccoc3nc2c1OC 13.1 µM
CCn1c(-c2ccc(F)cc2)cnc1SCC(=O)N1CCc2ccccc21 11.7 µM
Cc1cc(C)c(C#N)c(SCc2nnc(-c3ccccc3[N+](=O)[O-])o2)n1 3.69 µM
CC(=O)Oc1ccc(C(=O)[C@H]2[C@H]3C(=O)N(c4ccc5ccccc5c4)C(=O)[C@H]3[C@@H]3C=CC=NN32)cc1 6.56 µM
Cc1ccccc1NC(=O)c1ccc2ccccc2c1 5.21 µM
O=C(Nc1ccc(Br)cc1)c1ccc2ncsc2c1 1.47 µM
COc1cccc2cc(-c3nnc(Nc4ccccc4C)s3)c(=O)oc12 0.736 µM
Cn1cc(Cl)c(C(=O)N/N=C/c2ccc3c4c(cccc24)CC3)n1 1.65 µM
